The target of test [1] is Cellular tumor antigen p53 (Homo sapiens) (UniProt P04637). Kind of test: Primary qHTS for small molecule compounds that upregulate eGFP-tagged delta133p53alpha (in N-terminal) cells. (AID 2060322). Further: nearly all actives have a fitted effect of over 75% in size. Further: potency means the concentration at half of the fitted maximal effect.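 On activation: cells pre-induced with doxycycline then dosed without doxycycline; series mostly up to about 56 µM; 0% = DMSO vehicle and 100% = reference activator.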 The settings on record: NCI-H358 eGFP-delta133p53alpha fluorescence, 24 h; activation: hits give high values. In short, it runs like this: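 NCI-H358 cells pre-induced 24 h with 10 ng/ml doxycycline for eGFP-delta133p53alpha, plated dox-free and exposed 24 h at 37C to titrated compounds. Fixed, Hoechst-stained; gated GFP peak intensity by laser scanning cytometry, normalized to DMSO (0%) and 57.5 uM 5-azacytidine (100%).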
Chain of Cellular tumor antigen p53 (Homo sapiens) (P04637 whole entry, looked up): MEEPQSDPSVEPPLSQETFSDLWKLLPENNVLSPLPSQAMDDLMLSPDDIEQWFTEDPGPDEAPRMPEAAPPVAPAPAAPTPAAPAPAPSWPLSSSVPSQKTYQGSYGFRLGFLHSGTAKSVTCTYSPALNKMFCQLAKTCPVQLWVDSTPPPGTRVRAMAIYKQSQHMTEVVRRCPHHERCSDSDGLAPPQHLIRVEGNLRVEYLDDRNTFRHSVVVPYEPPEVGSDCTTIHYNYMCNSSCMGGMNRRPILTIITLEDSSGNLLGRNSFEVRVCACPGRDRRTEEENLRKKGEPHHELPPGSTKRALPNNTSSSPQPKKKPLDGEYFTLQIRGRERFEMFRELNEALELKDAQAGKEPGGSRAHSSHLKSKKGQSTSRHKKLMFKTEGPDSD
(In general: Quantitative high-throughput screening tests each substance at several concentrations.)

In test [2] the target is Aldehyde dehydrogenase, mitochondrial (Homo sapiens) (UniProt P05091). Kind of test: qHTS for Inhibitors of the Aldehyde Dehydrogenase Family (ALDH2) Primary screen (AID 2061308).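 Further: plate controls were vehicle for no effect and reference inhibitor for full effect; nearly all actives have a fitted effect of over 55% in size.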
For test [3], the target named is Retinaldehyde dehydrogenase 3 (Homo sapiens) (UniProt P47895). As to the kind of experiment: qHTS for Inhibitors of the Aldehyde Dehydrogenase Family (ALDH1A3) Validation screen (AID 2061312). Further: on the % scale 0 is the no-effect control and ±100 the full control effect; nearly all actives have a fitted effect of over 45% in size.
Test [4] shares this target. As to the kind of experiment: qHTS for Inhibitors of the Aldehyde Dehydrogenase Family (ALDH1A3) Primary screen (AID 2061315).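 Further: plate controls were DMSO vehicle for no effect and reference inhibitor for full effect.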

The structures appear in SMILES notation. Several values for one entry are separate records, joined by “and”; a condition that tells them apart may be missing. Identical values can stand only once. Inconclusive results are not listed. Activity calls are given as the source filed them. The call rests on the fitted dose curve; in most records, active means well fitted curve in the direction sought with a large enough effect; inconclusive means small, poorly fitted or top-dose-only effect, or another doubt; inactive means no such curve, though single readings can be large; an effect the other way counts as inactive or inconclusive.

In the case of `CCc1cnc(N2CCC(c3nc(COc4ccc(-n5cnnn5)cc4)cs3)CC2)nc1`, the activation in test [1] is 2.86% (inactive). The Potency entry in test [2], in test [3] and in test [4] was “inactive” in each case.
As for `COc1cc(Br)c(Nc2nc(-c3c(C)nc4ncccn34)cs2)c(Br)c1`, in test [1], the activation is 14.8% (inactive). Further, the Potency entry in test [2], in test [3] and in test [4] was “inactive” throughout.
Regarding `CN[C@@H](C)C(=O)N[C@H]1CN(C(=O)CC(C)C)CC[C@H]2CC[C@@H](C(=O)NC(c3ccccc3)c3ccccc3)N2C1=O`, the activation in test [1] is 28.1% (inactive). The Potency entry in test [2], in test [3] and in test [4] was “inactive” each time.
For the compound `Clc1cccc(-c2nnnn2Cc2cccnc2)c1Cl`, in test [1], the activation was 12.9% (inactive) and -2.86% (inactive). Further, the Potency entry in test [2], in test [3] and in test [4] was “inactive” in each case.
For the compound `COc1ccc(C2(CNC(=O)c3ccc(NC(=O)c4ccco4)cc3)CCOCC2)cc1`, in test [1], the activation is 5.25% (inactive). Moreover, the Potency entry in test [2], in test [3] and in test [4] was “inactive” each time.
Regarding `CCCn1c(=O)c2[nH]c(-c3ccc(OCC(=O)O)cc3)nc2n(CCC)c1=O`, the activation in test [1] is -5.73% (inactive). Also, the Potency result in test [2], in test [3] and in test [4] was “inactive” throughout.
Take `COc1cccc(C(=O)N2CCN(C(=O)COc3cccc(C)c3)CC2)c1OC`: the activation in test [1] was 4.77% (inactive). Besides, the Potency result in test [2], in test [3] and in test [4] was “inactive” each time.
Turning to `CN(C)S(=O)(=O)c1ccc(NC(=S)N2CCC(C(O)(c3ccccc3)c3ccccc3)CC2)cc1`, the activation in test [1] was -6.68% (inactive). Also, the Potency entry in test [2], in test [3] and in test [4] was “inactive” in each case.
As to `O=C(NCc1cccc(O)c1)c1cc2cc(F)ccc2[nH]1`, the activation in test [1] is 0% (inactive). Also, the Potency entry in test [2], in test [3] and in test [4] was “inactive” in each case.
Regarding `CC(C)(CO)c1cc2cc(NC(=O)C3(c4ccc5c(c4)OC(F)(F)O5)CC3)c(F)cc2n1CC(O)CO` (centres undefined), the activation in test [1] was 17.7% (inactive). In addition, the Potency entry in test [2], in test [3] and in test [4] was “inactive” throughout.
Turning to `CCOc1nc2cccc(C(=O)O)c2n1Cc1ccc(-c2ccccc2-c2noc(=O)[nH]2)cc1`, the activation in test [1] is 0.955% (inactive). In addition, the Potency entry in test [2], in test [3] and in test [4] was “inactive” each time.
Consider `CN(C)C(=O)NC1(c2ccccc2)CCN(CCC[C@]2(c3ccc(Cl)c(Cl)c3)CCCN(C(=O)c3ccccc3)C2)CC1`, for which the activation in test [1] is 13.4% (inactive). Also, the Potency result in test [2], in test [3] and in test [4] was “inactive” in each case.
For `CN1CCN(Cc2ccc(NC(=O)Cc3ccc(Oc4cc(NC(=O)C5CC5)ncn4)cc3)cc2C(F)(F)F)CC1`, the Potency in test [1] is 6.75 µM (active). The Potency entry in test [2], in test [3] and in test [4] was “inactive” throughout.
As for `O=C(NCc1ccc(OC(F)(F)F)cc1)C1c2ccccc2C(=O)N1C1CCOCC1` (centres undefined), the activation in test [1] was -5.73% (inactive). Further, the Potency result in test [2], in test [3] and in test [4] was “inactive” throughout.
For `On1ncc(C2CCNCC2)c1-c1cccc(-c2ccccc2)c1`, the activation in test [1] is -8.11% (inactive). Further, the Potency entry in test [2], in test [3] and in test [4] was “inactive” in each case.
For `CCNC(=O)N1CCCN(c2ccc(C(=O)NCCc3ccc(Cl)cc3Cl)cc2NC(=O)c2cccc(Cl)c2)CC1`, in test [1], the activation was 1.91% (inactive). For the same compound, the Potency entry in test [2], in test [3] and in test [4] was “inactive” throughout.
As for `Fc1ccc2c(CCNCc3cccc(OCC(F)(F)C(F)F)c3)c[nH]c2c1`, the activation in test [1] is 3.34% (inactive). Also, the Potency entry in test [2], in test [3] and in test [4] was “inactive” each time.
On to `O=C(COc1ccc(C(=O)c2ccccc2)cc1)NC1CCN(Cc2ccccc2)CC1`, for which the activation in test [1] was -6.68% (inactive). Further, the Potency entry in test [2], in test [3] and in test [4] was “inactive” throughout.
Take `C#CCN(Cc1cc2c(=O)[nH]c(C)nc2cc1Br)c1ccc(C(=O)NCc2cccnc2)cc1`: in test [1], the activation is -5.73% (inactive). The Potency entry in test [2], in test [3] and in test [4] was “inactive” throughout.
Consider `NS(=O)(=O)c1ccc(N2CCN(CC[C@@H]3OCCc4ccccc43)CC2)cc1`, for which, in test [1], the activation was 16.7% (inactive). Moreover, the Potency entry in test [2], in test [3] and in test [4] was “inactive” throughout.
In the case of `O=c1cc(OCc2ccc(F)cc2)ccn1-c1ccc(OCCN2CCCC2)cc1`, in test [1], the activation is -0.955% (inactive). Moreover, the Potency entry in test [2], in test [3] and in test [4] was “inactive” throughout.
Regarding `O=c1[nH]cnc2c1ncn2[C@@H]1O[C@H](CO)[C@@H](O)[C@H]1O`, the activation in test [1] is -11.7% (inactive) and 6.21% (inactive). Further, the Potency result in test [2], in test [3] and in test [4] was “inactive” each time.
As to `COc1ccc(-c2cnc3ccc(NCc4ccc(S(N)(=O)=O)cc4)nn23)cc1OC`, the activation in test [1] is 5.73% (inactive). The Potency result in test [2], in test [3] and in test [4] was “inactive” throughout.
For the compound `O=C(Nc1ccn(Cc2ccc(O)cc2C(F)(F)F)n1)c1c(F)cccc1F`, in test [1], the activation is -13.4% (inactive). Further, the Potency result in test [2], in test [3] and in test [4] was “inactive” each time.
As to `CC(C)[C@@H](C)/C=C/[C@@H](C)[C@H]1CC[C@H]2C3=CC=C4C[C@@H](O)CC[C@]4(C)[C@H]3CC[C@]12C`, the activation in test [1] is 14.3% (inactive). Further, the Potency result in test [2], in test [3] and in test [4] was “inactive” throughout.
As to `O=C(NS(=O)(=O)c1ccc(Br)s1)c1ccc(Cl)cc1Cl`, the activation in test [1] is -12.4% (inactive). In addition, the Potency entry in test [2], in test [3] and in test [4] was “inactive” throughout.

Source of the values: PubChem BioAssay (NCATS).
